A selection: hits, their analogues and other compounds. The true share with any hit is near 9.6%.
INS promoter inh: TRM-6 insulin promoter activity inhibition; TRM-6 cells (human fetal islet line), insulin promoter-eGFP reporter, imaging; reporter expression induced with tamoxifen; inhibition, % at 2 µM; 130,000 tested, 0.9% active; AID 1273;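 active = inhibition above the mean plus 3 SD, with well images judged a real hit on visual review, cut at about 60% in these data, passing the limit was not always enough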
Autophagy mod: alters autophagy in cells; MEF GFP-LC3 puncta imaging; test concentration mostly 10 µM; calls only at 10 µM (by protocol); 190,000 tested, 0.98% active;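 active = percentage of spot-positive cells more than 3 SD above its plate mean, without a fluorescence outlier flag or 80% toxicity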
HCT116 bCat-KO: beta-catenin-lacking colon tumor cell growth suppression | 140,000 tested, 1.5% active | viability, % at 10 µM | HCT116 beta-catenin knockout viability, CellTiter-Glo, 60 h; hits give low values;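 active = viability at or under a set limit, the compound median less 4 SD, cut at about 6% in these data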
HCT116 PTEN-null: growth suppressors of cells with PTEN tumor suppressor deletion; HCT116 PTEN-null viability, CellTiter-Glo, 60 h; hits give low values; 140,000 tested, 1.2% active; viability, % at 10 µM; AID 827;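 active = viability at or below a set limit, 4 SD under the median of all tested compounds, cut at about 3.7% in these data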;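 note: PTEN knockout HCT116 line with beta catenin targeted HCT116 as companion control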
L major viab: reduces viability of Leishmania major promastigotes; resazurin fluorescence viability; inhibition, % at 10 µM; 200,000 tested, 9% active; AID 1063; in the data active = inhibition above about 50%;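 note: promastigotes grown with compound for 44 hours at 28 °C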
Ins promoter up: MIN6 insulin promoter up-regulation; MIN6 insulin promoter-GFP reporter, high-content imaging; hits give high values; z-score at 5 µM; 190,000 tested, 0.3% active;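 active = z-score above 3 at 5 µM with at least 500 cells counted in the well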
Hits are given with their value.

Screening CCn1c(SCc2nc(-c3cccs3)no2)nnc1-c1c[nH]c2ccccc12 returned INS promoter inh inactive, Autophagy mod inactive, HCT116 bCat-KO inactive, HCT116 PTEN-null inactive, L major viab 72.2 and Ins promoter up inactive.
`CCOC(=O)N1CCC(NC(=O)C(Cc2ccccc2)NC(=O)C2CCCCC2)CC1` (configuration not stated) gave INS promoter inh inactive, Autophagy mod inactive, HCT116 bCat-KO inactive, HCT116 PTEN-null inactive, L major viab inactive and Ins promoter up inactive.
O=C(NCc1cccnc1)Nc1ccc2c(c1)OCO2 was read as Autophagy mod inactive, L major viab inactive and Ins promoter up inactive.
COc1ccc(-c2nc(CN3CCCCC3c3nccn3C)c(C)o2)c(C)c1C (configuration not stated) was read as INS promoter inh inactive, Autophagy mod inactive, L major viab 97 and Ins promoter up inactive.
`COc1ccccc1C(=O)CSc1ccccn1` gave INS promoter inh inactive, Autophagy mod active, L major viab inactive and Ins promoter up inactive.
Screening CN(C)CCCNc1c2c(nc3cc(-c4cccc(F)c4)nn13)CCC2 returned Autophagy mod inactive, L major viab inactive and Ins promoter up inactive.
`Clc1ccc(-n2cnnn2)cc1` gave INS promoter inh inactive, Autophagy mod inactive, HCT116 bCat-KO inactive, HCT116 PTEN-null inactive, L major viab inactive and Ins promoter up inactive.
S=c1[nH]nc(-c2ccccc2)n1CC1CCCO1 (configuration not stated) was read as INS promoter inh inactive, Autophagy mod inactive, HCT116 bCat-KO inactive, HCT116 PTEN-null inactive, L major viab inactive and Ins promoter up 3.06.
`CCN1CCN(C(=S)c2ccc(OC)cc2)CC1` gave Autophagy mod inactive, L major viab 100.1 and Ins promoter up inactive.
For Cc1ccccc1CNC(=O)CCc1ccccc1 the results were Autophagy mod inactive, L major viab inactive and Ins promoter up inactive.
Cc1ccc(OCCOCCN2CCN(C)CC2)c([N+](=O)[O-])c1 was read as Autophagy mod inactive and L major viab inactive.
`C=CCNCCOc1c(C)cc(C)cc1Cl` gave INS promoter inh inactive, Autophagy mod inactive, HCT116 bCat-KO inactive, HCT116 PTEN-null inactive, L major viab inactive and Ins promoter up inactive.
For Cc1cccc(CC(Cc2nc3ccccc3[nH]2)c2nc3ccccc3[nH]2)c1 (configuration not stated) the results were INS promoter inh inactive, Autophagy mod inactive, HCT116 bCat-KO inactive, HCT116 PTEN-null inactive, L major viab 93 and Ins promoter up inactive.
`CCCCn1c(CN2CCN(c3cccc(Cl)c3)CC2)nc2c1c(=O)[nH]c(=O)n2C` gave INS promoter inh inactive, Autophagy mod active, HCT116 bCat-KO inactive, HCT116 PTEN-null inactive, L major viab inactive and Ins promoter up inactive.
COCCNC(=O)/C(C#N)=C\c1ccc(CNS(=O)(=O)c2ccc(C)cc2)o1 was read as Autophagy mod inactive, L major viab inactive and Ins promoter up inactive.
COc1cccc(Cn2cccc(NC(=O)NC3CCCCC3)c2=O)c1 was read as Autophagy mod inactive, HCT116 bCat-KO inactive, HCT116 PTEN-null inactive, L major viab 99.0 and Ins promoter up inactive.
Screening COc1ccc(NC(C)=O)cc1NC(C)C(=O)Nc1cc(C(F)(F)F)ccc1N1CCOCC1 (configuration not stated) returned INS promoter inh inactive, Autophagy mod inactive, HCT116 bCat-KO inactive, HCT116 PTEN-null inactive, L major viab inactive and Ins promoter up inactive.
Cc1sc2nc(CN3CCCC3)nc(N3CCN(C(=O)c4ccco4)CC3)c2c1C was read as Autophagy mod active, L major viab inactive and Ins promoter up inactive.
`O=C(NC1=NCCS1)C1Cc2ccccc2CN1C(=O)c1ccccc1` (configuration not stated) gave INS promoter inh inactive, Autophagy mod inactive, HCT116 bCat-KO inactive, HCT116 PTEN-null inactive, L major viab inactive and Ins promoter up 3.1.
COc1ccc(OC)c(S(=O)(=O)N2CCC(C(=O)N3CCc4ccccc4C3)CC2)c1 was read as INS promoter inh inactive, Autophagy mod inactive, HCT116 bCat-KO inactive, HCT116 PTEN-null inactive and L major viab inactive.
For N#Cc1c(-n2cccc2/C=N/O)sc2c1CCCC2 the results were INS promoter inh 71, Autophagy mod inactive, HCT116 bCat-KO inactive, HCT116 PTEN-null inactive, L major viab inactive and Ins promoter up inactive.
For c1ccc(-c2ccc(-c3ccccn3)s2)nc1 the results were Ins promoter up inactive.
CC(C)CNS(=O)(=O)c1ccc(CC(C)C)cc1 was read as Autophagy mod inactive, L major viab inactive and Ins promoter up inactive.
Screening Nc1nc(NCCCN2CCOCC2)nc(Nc2cccc(F)c2)c1[N+](=O)[O-] returned Ins promoter up inactive.
CC(C)N1C(=O)C(Cc2nc3ccccc3c(=O)n2-c2ccccc2)c2ccccc21 (configuration not stated) was read as Autophagy mod inactive, HCT116 bCat-KO inactive, HCT116 PTEN-null inactive, L major viab inactive and Ins promoter up inactive.
`CC1(C)CC(=O)C2=C(C1)OC(N)=C(C#N)C2c1cn(-c2ccccc2)nc1-c1ccccc1` (configuration not stated) gave INS promoter inh inactive, Autophagy mod inactive, HCT116 bCat-KO inactive, HCT116 PTEN-null inactive, L major viab 90 and Ins promoter up inactive.
Cc1ccc(-c2nc(NC(=O)c3nn(C)cc3[N+](=O)[O-])sc2C)cc1C was read as INS promoter inh inactive, Autophagy mod inactive, HCT116 bCat-KO 1.6, HCT116 PTEN-null 1.4, L major viab inactive and Ins promoter up inactive.
`CN(C)S(=O)(=O)c1cccc(-c2cn3ccccc3n2)c1` gave Autophagy mod inactive, HCT116 bCat-KO inactive, HCT116 PTEN-null inactive, L major viab inactive and Ins promoter up inactive.
`COc1ccccc1N1CCN(S(=O)(=O)c2ccc3c4c(cccc24)C(=O)N3C)CC1` gave INS promoter inh inactive, Autophagy mod inactive, HCT116 bCat-KO inactive, HCT116 PTEN-null inactive and L major viab inactive.
For Cn1cc([N+](=O)[O-])c(C(=O)Nc2ccc(C(=O)N3CCCCC3)cc2)n1 the results were INS promoter inh inactive, Autophagy mod inactive, HCT116 bCat-KO 4.1, HCT116 PTEN-null 3.5, L major viab inactive and Ins promoter up inactive.
COc1cccc(N2CCN(c3ncnc4c3[nH]c3ccccc34)CC2C)c1 (configuration not stated) was read as INS promoter inh inactive, Autophagy mod inactive, HCT116 bCat-KO 4.7, HCT116 PTEN-null inactive, L major viab 90 and Ins promoter up inconclusive.
c1ccc(C2=Nc3ccccc3OC2)cc1 was read as INS promoter inh inactive, Autophagy mod inactive, HCT116 bCat-KO inactive, HCT116 PTEN-null inactive and L major viab 69.
